Data on nine molecules can be found in PubChem BioAssay.

Test [1] can be described thus: resazurin metabolic signal in HepG2 cells – cell-based, resazurin fluorescence, 24 h, PK04 Diversity Set, profiling panel (AID 1172). The note with it: HepG2 viability, higher = more signal.
Test [2] can be described thus: budding yeast growth changes without added modifier – OD600, strain BY4716, 24 h, basal condition, primary screen (AID 1173). Particulars: S. cerevisiae BY4716 growth, OD600, 24 h; higher = more signal, called active from +8 up or from −8 down.
Test [3] in a line: viability profiling in MM1S myeloma cells – cell-based, resazurin fluorescence, basal, 24 h, PK04 Diversity Set, profiling panel (AID 1174). The note with it: higher = more signal, called active from +8 up or from −8 down.
The target in test [4] is Dihydroorotate dehydrogenase (quinone), mitochondrial (Plasmodium falciparum (isolate 3D7)) (UniProt Q08210). Put plainly: inhibition of P. falciparum DHODH – biochemical, C-terminal His tag, absorbance 600 nm, primary screen (AID 1175).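 Also: recombinant parasite enzyme with a five histidine tag at its C terminus.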 The note with it: PfDHODH enzyme, DCIP absorbance 600 nm; higher = more signal, called active from +8 up or from −8 down.
A short description of test [5]: inhibition of PAO1 biofilm formation – strain PAO1, LB-PBS medium, absorbance 600 nm, primary screen (AID 1176). The note with it: P. aeruginosa PAO1 growth/biofilm, A600, 12 h; higher = more signal.
A short description of test [6]: growth modulation of vineyard yeast isolate – strain RM11-1a, OD600, basal, 24 h, primary screen (AID 1177).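 Also: cultures grown under basal conditions with no added stressor.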 Particulars: S. cerevisiae RM11-1a growth, OD600, 24 h; higher = more signal, called active from +8 up or from −8 down.
Test [7] in a line: growth of efflux-deficient E. coli DRC39 – strain DRC39, OD650, 24 h, E. coli filamentation inducers, primary screen (AID 1178).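 Also: growth measured as culture turbidity by optical density at 650 nm.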 Particulars: E. coli DRC39 acrAB, higher = more signal, called active from +8 up or from −8 down.
Test [8] is described as follows: growth of efflux-deficient E. coli DRC39 – strain DRC39, OD650, 48 h, E. coli filamentation inducers, primary screen (AID 1179).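 Also: screen aims at cell division blockers that make cells filament.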 The note with it: E. coli DRC39 delta-acrAB growth, higher = more signal, called active from +8 up or from −8 down.
Test [9] can be described thus: viability profiling in RPMI8226 myeloma cells – cell-based, resazurin fluorescence, basal, 24 h, PK04 Diversity Set, profiling panel (AID 1180).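 Also: RPMI8826 multiple myeloma cell line at 5000 cells per well.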 The note with it: higher = more signal.
The target in test [10] is E3 ubiquitin-protein ligase XIAP (Homo sapiens) (UniProt P98170). Description: small molecules binding XIAP protein – biophysical, small-molecule microarray, fluorescence 635 nm, primary screen (AID 1181).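 Also: score merges 667 nm emission and signal to noise over triplicate slides.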 The note with it: higher = more signal.
For test [11], the system named is XIP peptide (Xip251-270) binding. Description: XIP fragment 251-270 binding compounds – biochemical, small-molecule microarray, fluorescence 635/667 nm, 0.1 µg/mL protein, primary screen (AID 1182). Particulars: fluorescent protein binding, 635 nm, higher = more signal, called active from +8 up or from −8 down.
The test system of the next test is XIP peptide (Xip251-270). Description: compounds binding XIP fragment 251-270 – biochemical, small-molecule microarray, fluorescence 635/667 nm, 0.5 µg/mL protein, primary screen (AID 1183). Particulars: fluorescence 635 nm, higher = more signal.
Test [12] in a line: blood-stage malaria parasite viability loss – strain 3D7, DAPI fluorescence, 100 nL, primary screen (AID 1184).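 Also: parasites grown inside human red blood cells in medium with human serum.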 Particulars: P. falciparum 3D7 growth, 3 d, higher = more signal.
The target in test [13] is Homeobox protein Hox-A13 (Mus musculus) (UniProt Q62424). Put plainly: disruptors of Hoxa13 oligonucleotide interaction – biochemical, fluorescence polarization, labeled oligonucleotide, primary screen (AID 1185). The note with it: Hoxa13:DNA binding, 15 min, higher = more signal, called active from +8 up or from −8 down.
The nature of test [14]: blockers of DNA damage checkpoint Chk1 activation – imaging, HeLa, hydroxyurea, phospho-Chk1 antibody, percent positive cells, primary screen (AID 1186). The note with it: hydroxyurea-induced phospho-Chk1 immunofluorescence imaging, higher = more signal.
Test [15] is described as follows: blockers of DNA damage checkpoint Chk1 activation – imaging, HeLa, hydroxyurea, phospho-Chk1 nuclear intensity, primary screen (AID 1187). Particulars: hydroxyurea-induced phospho-Chk1 immunofluorescence imaging, higher = more signal.

Structures are written as SMILES. Calls of active or inactive are those of the source. Unless noted, no rule for the calls is given here.

E3 ubiquitin-protein ligase XIAP (Homo sapiens), sequence (P98170 whole entry, looked up, the tested form may be a part): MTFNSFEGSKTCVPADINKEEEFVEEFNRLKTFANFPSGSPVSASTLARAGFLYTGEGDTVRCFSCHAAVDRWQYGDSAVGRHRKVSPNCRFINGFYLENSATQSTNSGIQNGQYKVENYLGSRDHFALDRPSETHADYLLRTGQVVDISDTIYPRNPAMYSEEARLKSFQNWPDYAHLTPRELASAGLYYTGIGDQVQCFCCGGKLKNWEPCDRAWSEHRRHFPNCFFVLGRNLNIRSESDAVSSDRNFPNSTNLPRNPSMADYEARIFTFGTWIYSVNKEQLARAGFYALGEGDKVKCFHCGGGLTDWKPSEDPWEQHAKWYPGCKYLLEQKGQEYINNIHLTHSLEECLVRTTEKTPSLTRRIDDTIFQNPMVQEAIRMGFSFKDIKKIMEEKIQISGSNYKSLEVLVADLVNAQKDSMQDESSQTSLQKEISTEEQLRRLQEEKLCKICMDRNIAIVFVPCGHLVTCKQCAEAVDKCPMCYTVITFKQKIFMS
Dihydroorotate dehydrogenase (quinone), mitochondrial (Plasmodium falciparum (isolate 3D7)), sequence (Q08210 whole entry, looked up): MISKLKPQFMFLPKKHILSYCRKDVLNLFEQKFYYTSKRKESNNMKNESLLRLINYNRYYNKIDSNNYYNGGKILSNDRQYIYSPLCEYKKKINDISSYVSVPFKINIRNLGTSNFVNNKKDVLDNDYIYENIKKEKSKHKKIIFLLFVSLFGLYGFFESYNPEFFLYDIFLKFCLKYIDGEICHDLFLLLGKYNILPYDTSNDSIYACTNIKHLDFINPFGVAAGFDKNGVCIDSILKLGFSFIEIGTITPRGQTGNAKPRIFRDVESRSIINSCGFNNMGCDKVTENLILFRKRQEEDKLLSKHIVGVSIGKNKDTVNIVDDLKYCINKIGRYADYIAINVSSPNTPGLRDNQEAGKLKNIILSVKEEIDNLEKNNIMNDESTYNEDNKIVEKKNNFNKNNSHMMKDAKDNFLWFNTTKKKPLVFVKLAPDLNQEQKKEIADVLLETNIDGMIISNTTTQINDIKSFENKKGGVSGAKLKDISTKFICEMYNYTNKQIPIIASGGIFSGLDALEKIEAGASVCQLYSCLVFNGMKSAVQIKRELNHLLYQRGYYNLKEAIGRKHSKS
Homeobox protein Hox-A13 (Mus musculus), sequence (Q62424 whole entry, looked up): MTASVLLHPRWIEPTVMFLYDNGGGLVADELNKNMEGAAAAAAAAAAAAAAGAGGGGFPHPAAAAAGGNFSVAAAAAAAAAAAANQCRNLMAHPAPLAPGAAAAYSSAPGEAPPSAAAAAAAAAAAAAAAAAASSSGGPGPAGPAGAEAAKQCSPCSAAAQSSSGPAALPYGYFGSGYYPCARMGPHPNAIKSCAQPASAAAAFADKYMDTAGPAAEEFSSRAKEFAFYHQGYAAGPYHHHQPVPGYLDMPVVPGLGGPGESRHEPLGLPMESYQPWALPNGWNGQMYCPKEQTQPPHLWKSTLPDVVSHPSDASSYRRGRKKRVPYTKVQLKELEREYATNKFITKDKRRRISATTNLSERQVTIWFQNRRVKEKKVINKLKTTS

For `NCCCCCNC(=O)[C@H]1C[C@H]2C(=O)N[C@@H](Cc3ccccc3)C(=O)N2[C@H]1c1cccc(OCCO)c1`, the z-score in [1] was 0.391; in test [2], -1.84 (inactive); in [3] it was 1.04 (inactive); in [5], 0.022 (inactive); in [6], -0.439 (inactive); in [7] it was -0.154 (inactive). Also, the z-score in test [8] is 0.496 (inactive); in test [9], 0.953; in test [12], -0.329; in [13], -3.23 (inactive); in test [14], 0.0742 (inactive); in test [15], 0.304 (inactive). Further, the composite z-score is 0.884 (inactive) in test [4], -0.0599 in [10], 1.51 (inactive) in test [11] and 0.683 in the test with XIP peptide (Xip251-270).

For the molecule `C#CCN1[C@H](/C=C/C2CC2)[C@H](Cc2ccccc2)OC(=O)[C@@H]1Cc1ccccc1`, the z-score in test [1] is 0.512; in [2], 0.169 (inactive); in test [3], 0.214 (inactive); in test [5] it was -0.283 (inactive); in test [6] it was 0.0319 (inactive); in test [7], -0.463 (inactive). In addition, the z-score is -0.144 (inactive) in [8]; 0.454 in [9]; -0.568 in test [12]; -0.837 (inactive) in test [13]; -0.315 (inactive) in test [14]; -0.418 (inactive) in test [15]. In addition, the composite z-score is -0.627 (inactive) in test [4], 0.0853 in test [10], 1.42 (inactive) in test [11] and 0.513 in the test on XIP peptide (Xip251-270).

In the case of `O=C(NC1CC1)[C@@H]1c2ccccc2C(=O)N(Cc2cc(F)cc(C(F)(F)F)c2)[C@H]1c1ccc(CO)cc1`, the z-score is 0.672 in [1]; -0.626 (inactive) in test [2]; -0.24 (inactive) in [3]; 0.373 (inactive) in test [5]; -0.953 (inactive) in [6]; 0.678 (inactive) in test [7]. Besides, the z-score in [8] was -0.664 (inactive); in test [9], -0.0559; in [12], -0.247; in [13] it was -3.5 (inactive); in test [14] it was 0.135 (inactive); in test [15], -0.0928 (inactive). Further, the composite z-score was -0.323 (inactive) in [4], -0.0527 in test [10], -0.414 (inactive) in [11] and 0.716 in the test with XIP peptide (Xip251-270).

Turning to `O=C1C2C=CC(C(O)C=Cc3ccc([N+](=O)[O-])cc3)N(n3cnnc3)C2C(=O)N1Cc1ccccc1` (centres undefined), the z-score was 0.178 in [1]; -0.586 (inactive) in [2]; -0.519 (inactive) in [3]; 0.601 (inactive) in [5]; -0.155 (inactive) in test [6]; -0.866 (inactive) in test [7]. The z-score in test [8] is -0.721 (inactive); in [9] it was -0.647; in [12], -0.0257; in [13], -3.97 (inactive); in test [14] it was -0.253 (inactive); in [15] it was -0.32 (inactive). Also, the composite z-score in test [4] was 0.607 (inactive); in [10] it was -0.236; in test [11], 1.01 (inactive); in the test on XIP peptide (Xip251-270), 0.856.

For `COCCOC(=O)N1C(=O)[C@@]2(c3cc(C#CC4(O)CCCCCC4)ccc31)[C@H](c1ccccc1OCCO)N1[C@H](c3ccccc3)[C@H](c3ccccc3)OC(=O)[C@H]1[C@@H]2C(=O)N1CCc2cc(OC)c(OC)cc2C1`, the z-score is 0.598 in [1]; 2.06 (inactive) in [2]; -0.9 (inactive) in [3]; 2.26 (inactive) in test [5]; 3.05 (inactive) in test [6]; -0.404 (inactive) in [7]. For the same molecule, the z-score in test [8] is -0.405 (inactive); in test [9], -0.203; in [12] it was -1.89; in test [13], -0.494 (inactive); in test [14], -0.149 (inactive); in [15], 0.27 (inactive). In addition, the composite z-score is 0.445 (inactive) in test [4], -0.127 in test [10], 0.164 (inactive) in test [11] and 0.741 in the test on XIP peptide (Xip251-270).

On to `C=CC1c2cc(O)c(OC)cc2CCN1Cc1cccc(OC(F)(F)F)c1` (centres undefined), for which the z-score is 0.125 in test [1]; -16.7 (active) in test [2]; -4.17 (inactive) in [3]; 0.0898 (inactive) in test [5]; -13.7 (active) in test [6]; 1.2 (inactive) in [7]. Also, the z-score is 0.738 (inactive) in [8]; -2.3 in [9]; -1.8 in test [12]; -4.91 (inactive) in [13]; 0.08 (inactive) in test [14]; 0.362 (inactive) in [15]. In addition, the composite z-score in test [4] was -5.06 (inactive); in test [10], 0.0304; in test [11], 1.81 (inactive); in the test with XIP peptide (Xip251-270) it was 0.918.

On to `CCCNC(=O)[C@@H]1c2ccccc2C(=O)N(Cc2ccccc2OC)[C@H]1c1ccc(CO)cc1`, for which the z-score in [1] was -0.314; in test [2], -0.42 (inactive); in test [3] it was -1.32 (inactive); in test [5], -0.0933 (inactive); in [6] it was 0.262 (inactive); in [7] it was 0.324 (inactive). Further, the z-score in test [8] was 0.285 (inactive); in test [9] it was -0.694; in test [12], -1.54; in test [13], -3.2 (inactive); in test [14] it was -0.175 (inactive); in test [15] it was -0.0848 (inactive). The composite z-score in test [4] was -0.486 (inactive); in [10] it was -0.113; in test [11], 0.273 (inactive); in the test on XIP peptide (Xip251-270), 0.85.

Turning to `CN(C)C(=O)[C@]1(Cc2ccccc2)N=C(c2ccc(OCCCO)cc2)O[C@@H]1c1ccccc1N=[N+]=[N-]`, the z-score in test [1] was -0.274; in test [2] it was -1.43 (inactive); in [3] it was -2.64 (inactive); in test [5] it was -0.0837 (inactive); in test [6], 1.29 (inactive); in [7], 0.349 (inactive). The z-score in test [8] was 0.908 (inactive); in test [9], -2.58; in [12], -2.31; in test [13], -5.85 (inactive); in test [14], -0.366 (inactive); in test [15], -0.903 (inactive). Also, the composite z-score in test [4] was 0.9 (inactive); in test [10], 0.237; in test [11] it was 0.79 (inactive); in the test on XIP peptide (Xip251-270), 0.708.

For `COCCCNC(=O)[C@@H]1c2ccccc2C(=O)N(Cc2ccccc2)[C@H]1c1ccc(CO)cc1`, the z-score in [1] was 0.0319; in [2], -0.141 (inactive); in [3], 0.0771 (inactive); in [5], 0.0993 (inactive); in test [6] it was -0.575 (inactive); in [7], 0.38 (inactive). Moreover, the z-score was 0.0879 (inactive) in [8]; 0.279 in [9]; 0.207 in test [12]; -1.77 (inactive) in test [13]; -0.0813 (inactive) in [14]; -0.452 (inactive) in test [15]. For the same molecule, the composite z-score in test [4] was -0.62 (inactive); in [10], -0.0663; in test [11], -0.267 (inactive); with XIP peptide (Xip251-270) it was 0.401.
